Screening data as filed in PubChem.
Shiga inhibitor – A qHTS for Small Molecule Inhibitors of Shiga Toxin. 9.2% of 290,000 active. Vero cells, Shiga toxin protein synthesis inhibition reporter. inhibition, % at 38.7 µM; in the data active means inhibition mostly above about 28%, no sharp cut-off; inactive means mostly below about 43%
LmPK inh – qHTS Assay for Inhibitors of Leishmania Mexicana Pyruvate Kinase (LmPK); Potency, µM (doses to about 57.5 µM), hits mostly inhibitors; purified LmPK, Kinase-Glo ATP luminescence, 1 h; 0.37% of 290,000 active; Q27686
Target sequence (Q27686 whole entry, looked up): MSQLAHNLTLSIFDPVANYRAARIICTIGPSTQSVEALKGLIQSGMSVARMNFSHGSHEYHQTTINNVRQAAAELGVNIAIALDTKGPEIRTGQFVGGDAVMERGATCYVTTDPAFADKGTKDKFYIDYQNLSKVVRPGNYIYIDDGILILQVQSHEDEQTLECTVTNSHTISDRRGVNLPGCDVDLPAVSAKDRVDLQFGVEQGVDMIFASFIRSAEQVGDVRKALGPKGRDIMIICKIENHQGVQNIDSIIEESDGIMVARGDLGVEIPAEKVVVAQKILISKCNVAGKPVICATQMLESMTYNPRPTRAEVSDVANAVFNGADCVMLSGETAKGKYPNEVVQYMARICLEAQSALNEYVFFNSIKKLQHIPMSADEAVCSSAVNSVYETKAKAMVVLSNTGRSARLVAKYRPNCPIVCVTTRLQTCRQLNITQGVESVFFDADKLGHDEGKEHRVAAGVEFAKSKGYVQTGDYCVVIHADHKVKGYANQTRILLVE
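0.1 nM LmPK, 0.5 mM PEP, 0.1 mM ADP; 50 mM imidazole pH 7.2, 7 mM MgCl2, 50 mM KCl; 1 h RT. Kinase-Glo luminescence readout, normalized to no-enzyme (full inhibition) and uninhibited wells.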
Pf growth 48h – Primary qHTS for delayed death inhibitors of the malarial parasite plastid, 48 hour incubation; P. falciparum luciferase growth in erythrocytes, 48 h; Potency, µM (top dose mostly 28.7 µM), hits mostly inhibitors; 5.9% of 310,000 active
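In quantitative HTS format, infected erythrocytes bearing luciferase-reporter parasites were treated for a single generation at 37 C. Luminescence after adding detection reagent served as the growth measure.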
CHX counter – Cycloheximide Counterscreen for Small Molecule Inhibitors of Shiga Toxin. 12% of 300,000 active. cell reporter, cycloheximide protein synthesis inhibition counterscreen. AID 2314, 2010. max response, %; in the data active means max response mostly above about 13%, no sharp cut-off; inactive means mostly below about 14%; further: read at 38.3 µM for the half of the compounds with a filed dose
Pf growth 96h – Primary qHTS for delayed death inhibitors of the malarial parasite plastid, 96 hour incubation. P. falciparum luciferase reporter growth, 96 h. Potency, µM (doses to about 28.7 µM), most hits filed as inhibitors. 6.9% of 320,000 active. AID 504834, 2011
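Plates of compound plus infected erythrocytes (2% hematocrit, 0.05% parasitemia final) incubate 96 hours, 37 C, 5% CO2. Detection reagent added; reduced luminescence from the parasites' luciferase reporter flags inhibition.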
Of the large screens only hits and unclear results are named; the others gave an inactive call. Rows were chosen to be rich in hits. Some 22% of all compounds tested hit in one or more screens of this group. Unless noted, the call rests on the fitted dose curve; in most records, active means well fitted inhibition curve with a large enough effect; inconclusive means small, poorly fitted or top-dose-only effect, or another doubt; inactive means no such curve, though single readings can be large or run the other way.

COc1ccc(NC(=O)c2ccccc2-c2ccccc2)cc1	none
C[C@]12CCC(=O)CC1=CCC1C3CC=C(C#N)[C@@]3(C)CC[C@@]12O (stereo not given in full)	none
Cc1ccc(S(=O)(=O)N(C(=O)c2ccco2)c2cc3sc(=O)oc3c3ccccc23)cc1	Pf growth 48h 10µM, Pf growth 96h 12µM
O=C(NCCc1cccc(Cl)c1)c1cccs1	Shiga inhibitor 101, CHX counter 67, Pf growth 96h inconclusive
NC(=O)C1(N2CCCCC2)CCN(Cc2ccccc2)CC1	none
Cc1cc(/C=C2/SC(=S)N(c3ccc([N+](=O)[O-])cc3)C2=O)c(C)n1-c1cccnc1	Pf growth 48h 13.1µM
CNS(=O)(=O)c1ccc(NC(=O)Nc2cccc(F)c2)cc1	Shiga inhibitor 86, CHX counter 32
CCOC(=O)c1sc2nc3n(c(=O)c2c1C)CCCCC3	Shiga inhibitor 103, CHX counter 47
COc1ccccc1OCCN1C(=O)S/C(=C\c2ccco2)C1=O	none
CCOC(=O)c1c(NC(=O)c2ccccc2)sc2c(O)c(CN(CC)CC)ccc12	Pf growth 48h 1.9µM
COc1ccc(/C=N/n2cnnc2)cc1COc1ccccn1	Pf growth 96h 2.1µM
CCn1ccnc1CN1CCC(n2nccc2NC(=O)CCc2ccccc2)CC1	Pf growth 96h 8.28µM
COc1ccc(N2CCN(C(=O)CN(c3ccccc3)S(=O)(=O)c3ccc(OC)cc3)CC2)cc1	none (no result: Pf growth 96h)
COc1ccc(OCC(=O)Nc2cc(S(=O)(=O)N3CCCCC3)ccc2OC)cc1	none (no result: Shiga inhibitor, LmPK inh, CHX counter)
O=C(CSc1nnc(CCCN2C(=O)c3cccc4cccc(c34)C2=O)n1-c1ccccc1)NCCCN1CCOCC1	Pf growth 48h 9.28µM
CCOc1cccc(C(=O)N/N=C/c2ccoc2)c1	Shiga inhibitor 49, CHX counter 24
Cc1nc(C)n(CCNC(=O)c2ccco2)n1	Pf growth 48h inconclusive
CN(Cc1cc(-c2ccccc2)on1)C(=O)c1cc(COc2c(F)cccc2F)on1	Shiga inhibitor 70, CHX counter 42, Pf growth 96h inconclusive
Cc1[nH]nc(N=CC2=C(O)CC(c3ccco3)CC2=O)c1-c1ccccc1 (stereo not given)	Pf growth 48h inconclusive, CHX counter 13.7, Pf growth 96h 7.38µM
O=c1[nH]c(SCCOc2ccccc2F)nc2ccccc12	Shiga inhibitor 60.5, CHX counter 33.1, Pf growth 96h inconclusive
CCOc1ccc(NS(=O)(=O)c2ccc(C(=O)NCC3(N4CCCCC4)CCCCC3)cc2)cc1	Pf growth 48h inconclusive, Pf growth 96h inconclusive
COCCNC(=O)c1ccc(CN2CCC(Cc3ccccc3)CC2)cc1	Pf growth 96h inconclusive
COC(=O)C1=C(C)NC2=C(C(=O)CC(c3cccs3)C2)C1c1ccsc1 (stereo not given)	none
OCCNc1c2c(nc3ccccc13)CCCC2	none
CC(=O)Oc1c(C)c2c3c(c1OC(C)=O)[C@@H](C)CC[C@@H]3[C@@H](C)C[C@H]2C=C(C)C	Pf growth 48h 11.7µM, Pf growth 96h inconclusive (no result: Shiga inhibitor, LmPK inh, CHX counter)
Cc1ccc(N2CC(C(=O)Nc3ccc(S(=O)(=O)N4CCOCC4)cc3)CC2=O)cc1Cl (stereo not given)	Pf growth 48h inconclusive (no result: Shiga inhibitor, LmPK inh, CHX counter)
C/C(=N/NC(=O)c1ccc(Br)o1)c1ccncc1	Shiga inhibitor 60, CHX counter 74
CCOC(=O)C1CCN(c2nc3ccccc3nc2C(C#N)C(=O)NCCc2ccccc2)CC1 (stereo not given)	CHX counter 49, Pf growth 96h 9.3µM
CCOc1cc(/C=C2\SC(=N)N(c3nonc3N)C2=O)ccc1OCCN1CCOCC1	Pf growth 48h 1.31µM, CHX counter 14.1, Pf growth 96h inconclusive
CN(Cc1ccc(Cl)s1)C(=O)CCl	Pf growth 48h 9.3µM, Pf growth 96h 1.5µM
CN(C)C1=NCCN1CCCCc1ccccc1	Pf growth 48h inconclusive (no result: Shiga inhibitor, LmPK inh, CHX counter)
CCc1cc(C(=O)Nc2ccc(S(=O)(=O)NC3=NCCCCC3)cc2)sc1C	Pf growth 48h inconclusive, Pf growth 96h 4.1µM (no result: Shiga inhibitor, LmPK inh, CHX counter)
Cc1ccc(-c2cc3c(N=O)c4ccccc4c-3n[nH]2)cc1	none
CCc1nnc(SCC(=O)Nc2ccccc2)n1CC1CCCO1 (stereo not given)	none
O=C1CC(N2CCc3ccccc32)C(=O)N1c1ccccc1 (stereo not given)	Shiga inhibitor 72.7
CCc1ccc(N2C(=O)C3C4CCC(C4=C(C)C)C3C2=O)cc1 (stereo not given)	Pf growth 48h inconclusive, Pf growth 96h inconclusive
COc1ccc([C@@H]2[C@@H]3C(=O)N(C(C)(C)C)C(=O)[C@@H]3[C@]3(Cc4ccccc4)C(=O)N(c4cccc(Cl)c4)C(=O)N23)cc1	Pf growth 48h 6.57µM, Pf growth 96h 9.28µM (no result: Shiga inhibitor, LmPK inh, CHX counter)
COc1ccc(CNC(=O)C(=O)NCC2CCCO2)cc1 (stereo not given)	none
O=C(c1cn(Cc2ccccc2)nc1-c1ccccc1)N1CCN(c2ccccn2)CC1	Pf growth 48h 14.7µM, Pf growth 96h inconclusive (no result: Shiga inhibitor, LmPK inh, CHX counter)
CCOC(=O)N1CCN(S(=O)(=O)c2ccc(NC(C)=O)cc2)CC1	Pf growth 96h inconclusive
O=C(Cc1c(F)cccc1Cl)Nc1ccccc1-c1ccccc1	Pf growth 96h inconclusive
CCCCN(C(=O)C(C)N1C(=O)c2ccccc2C1=O)c1c(N)n(CC(C)C)c(=O)[nH]c1=O (stereo not given)	none (no result: Shiga inhibitor, LmPK inh, CHX counter)
C/C(=N\NC(=O)c1nnn(-c2nonc2N)c1CN(C)c1ccccc1)c1cccnc1	none
N#C/C(=C\c1ccc(C#N)cc1)C(=O)N1CCCC1	none
Cc1ccc(Cn2cc(CCC(=O)O)c3ccccc32)cc1	Pf growth 96h 4.7µM (no result: Pf growth 48h)
O=C(CN(CC1CCCO1)C(=O)CNS(=O)(=O)c1ccc(F)cc1)NCCc1ccccc1 (stereo not given)	Pf growth 96h inconclusive
CCn1c(SCc2ccccc2)nnc1-c1ccc(S(=O)(=O)N2CCCCC2)cc1	Pf growth 48h 10µM
CCN(CC)S(=O)(=O)c1ccc(Cl)c(NC(=O)COC(=O)c2ccc(O)cc2)c1	Pf growth 48h inconclusive, Pf growth 96h 4.65µM
O=C(Nc1ccc(Cl)c(Cl)c1)Nc1nnc(CSc2ccccc2)s1	Pf growth 48h 4.65µM
COc1ccc(NS(=O)(=O)c2cccc(C(=O)NCC(c3ccccc3OC)N3CCCC3)c2)cc1 (stereo not given)	Pf growth 48h 10µM, Pf growth 96h inconclusive (no result: Shiga inhibitor, LmPK inh, CHX counter)
NC(=O)C1CCN(C(c2ccccc2Cl)c2nnnn2Cc2ccc3c(c2)OCO3)CC1 (stereo not given)	none
N/C(=N\OCc1ccc([N+](=O)[O-])cc1)c1ccccn1	none
CN(C)S(=O)(=O)c1cc(NC(=O)C2=COCCO2)ccc1Cl	Pf growth 96h 12µM (no result: Shiga inhibitor, LmPK inh, CHX counter)
O=C(NNC(=O)c1ccccc1OCc1ccccc1Cl)c1csc(N2CCOCC2)n1	Pf growth 48h inconclusive, CHX counter 10, Pf growth 96h inconclusive
CC(=O)CCCC(NS(=O)(=O)CCC(Cl)(Cl)Cl)c1ccccc1 (stereo not given)	none
O=C(NCCc1ccc(F)cc1)c1ccncc1	Shiga inhibitor 87, CHX counter 16
CC(C)(C)c1ccc(C(=O)N2CCCC2)s1	Shiga inhibitor 51, CHX counter 26
